Assay results from PubChem BioAssay (NCATS).
Results filed as inconclusive are left out. Where a call stands in place of a potency, no number is given. The source made the active and inactive calls. Calls follow the shape of the dose curve; as a rule, active = well fitted inhibition curve with a large enough effect; inconclusive = small, poorly fitted or top-dose-only effect; inactive = flat fitted curve, though single readings scatter.

System: Zika virus NS2B-NS3 protease
Assay: Primary screen GU AMC qHTS for Zika virus inhibitors (AID 1347154); also: nearly all actives have a fitted effect of over 70% in size
Conditions: Zika NS2B-NS3 unlinked protease, AMC fluorogenic substrate; series mostly up to 54.1 µM
In short: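 Unlinked Zika NS2B hydrophilic domain–NS3 protease complex at 25 nM in 10 mM Tris-HCl pH 8.0, 0.01% Tween 20, with an AMC peptide substrate. Fluorescence change (340/450 nm) over 15 min at room temperature, normalized to controls, fitted to 4-parameter Hill.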

SMILES | Potency
CC(C)NC(=O)c1ccc(C=O)cc1 | inactive
O=C(O)Cc1ccc(OCCNC[C@H](O)c2ccccc2)cc1 | inactive
COC(=O)CCCCC(CCSS/C(CCO)=C(\C)N(C=O)Cc1cnc(C)nc1N)SC(C)=O (configuration not stated) | inactive
CCOc1ncc(F)c(=O)[nH]1 | inactive
CCN1CCN(C(=O)N[C@@H](C(=O)N[C@@H]2C(=O)N3[C@@H]2SC(C)(C)[C@H]3C(=O)O)c2ccccc2)C(=O)C1=O | inactive
CCCC(=O)O[C@]1(C(=O)COC(=O)CC)CC[C@H]2[C@@H]3CCC4=CC(=O)CC[C@]4(C)[C@H]3[C@@H](O)C[C@@]21C | inactive
COc1cc2nc(Cl)nc(N)c2cc1OC | inactive
O=C1c2ccccc2CCc2ccccc21 | inactive
CCC(=O)O[C@]1(C(=O)COC)[C@@H](C)C[C@H]2[C@@H]3CCC4=CC(=O)C=C[C@]4(C)C3(F)[C@@H](O)C[C@@]21C (some centres not stated) | inactive
O=C1CC2(CCCC2)CC(=O)N1 | inactive
COc1cc(/C=C/C(N)=O)cc(OC)c1OC | inactive
Cc1nc2n(c(=O)c1CCN1CCC(C(=O)c3ccc(F)cc3)CC1)CCS2 | inactive
CCOC(=O)[C@H](CCc1ccccc1)N[C@@H](C)C(=O)N(CC(=O)O)C1Cc2ccccc2C1 | inactive
Cc1cc2nc3ccc(=[N+](C)C)cc-3sc2cc1N | inactive
Cc1nc(N)nc(N)c1-c1ccc(Cl)c(Cl)c1 | inactive
CCCCCCCCCCCCCCCC[n+]1ccccc1 | inactive
CCOC(=O)Oc1ccc(CCNC(=O)[C@H](CCSC)NC(C)=O)cc1OC(=O)OCC | inactive
